Here are results for seven compounds from PubChem BioAssay (NCI).

SMILES strings stand for the structures. Compounds without any hit were thinned out: in the full panel of roughly 83,000, 20% have a hit.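 Cell lines were cultured in 96-well plates, exposed to a single compound concentration, and assessed for percent growth 48 hours later.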 Unmarked numbers belong to inactive results. The source made the active and inactive calls. The calls were made as follows: active = growth percent below 10; inactive = the rest.

Test systems include HCT-15 colon; HT29 colon; SNB-75 CNS; SNB-19 CNS; U251 CNS; PC-3 prostate; SK-MEL-5 melanoma; UACC-62 melanoma; LOX IMVI melanoma; SK-MEL-2 melanoma; EKVX NSCLC; SN12C renal; UO-31 renal; TK-10 renal; ACHN renal; CAKI-1 renal; A498 renal; CCRF-CEM leukemia; MOLT-4 leukemia; SK-MEL-28 melanoma.
Test in all cases: NCI-60 one-dose screen, 48 h (100 = growth as untreated, 0 = no growth, -100 = all killed)
Details in all cases: 10 µM unless noted

Regarding `CCO/C=N/C1=C(C#N)C(c2ccc(OC)cc2)c2sc3c(F)cccc3c2O1` (stereo unspecified), the growth in the assay on HCT-15 colon is 21.3%; in the assay with HT29 colon, 7.69% (active); in the assay on SNB-75 CNS it was -8.92% (active); in the assay with SNB-19 CNS it was 24%; with U251 CNS it was 24.7%; in the assay on PC-3 prostate it was 33.3%. In addition, the growth is -22.9% (active) in the assay on SK-MEL-5 melanoma; 12.2% with UACC-62 melanoma; 32.2% in the assay on LOX IMVI melanoma; 33.3% with SK-MEL-2 melanoma; 49.4% with EKVX NSCLC; 39.6% with SN12C renal. The growth was 38.1% with UO-31 renal; 51.8% with TK-10 renal; 48.1% in the assay with ACHN renal; 25.2% in the assay on CAKI-1 renal; 21.7% in the assay with A498 renal; 12.2% with CCRF-CEM leukemia. Moreover, the growth in the assay on MOLT-4 leukemia is 24.5%.
For `O=C(O)/C(=C\c1ccc(Cl)cc1)c1ccc(Cl)cc1`, the growth with HCT-15 colon is 86.9%; with HT29 colon, 93.6%; in the assay with SNB-75 CNS, 74.2%; in the assay with SNB-19 CNS, 103%; in the assay on U251 CNS it was 91.9%; in the assay on PC-3 prostate, 89.8%. Also, the growth in the assay with SK-MEL-5 melanoma was 96.4%; in the assay on UACC-62 melanoma, 94.3%; in the assay with LOX IMVI melanoma, 95.2%; with SK-MEL-2 melanoma, 90.3%; in the assay on EKVX NSCLC, 94.3%; in the assay with SN12C renal, 90.4%. The growth in the assay with UO-31 renal is 77.7%; in the assay with TK-10 renal, 106%; in the assay on ACHN renal, 95.2%; with CAKI-1 renal, 70.8%; in the assay with A498 renal it was 94.9%; in the assay with CCRF-CEM leukemia, 96.5%. Further, the growth in the assay with MOLT-4 leukemia is 50%.
With `COc1cccc(/C=C/C(=O)c2cc3c(N)c(C(=O)Nc4ccccc4)sc3nc2C)c1`, the growth with HCT-15 colon was -35.1% (active); in the assay on HT29 colon, -7.47% (active); in the assay with SNB-75 CNS, 3% (active); with SNB-19 CNS, -3.91% (active); in the assay with U251 CNS, -52.9% (active); with PC-3 prostate, 41.7%. Further, the growth in the assay on SK-MEL-5 melanoma is 34.8%; in the assay with UACC-62 melanoma, 20.2%; in the assay on LOX IMVI melanoma, -83.2% (active); with SK-MEL-28 melanoma, 50.4%; with SK-MEL-2 melanoma it was 25.6%; in the assay on EKVX NSCLC, 75.8%. Besides, the growth was 8.27% (active) in the assay with SN12C renal; 11.8% in the assay with UO-31 renal; 40.1% with TK-10 renal; 33.5% in the assay on ACHN renal; 15.4% in the assay on CAKI-1 renal; 58.8% in the assay on A498 renal. Also, the values for the growth in the assay with CCRF-CEM leukemia and in the assay on MOLT-4 leukemia were 7.86% (active) and 20.8%, respectively.
Take `CC[C@@H](C(=O)[C@@H](C)[C@@H](O)[C@H](C)[C@@H]1O[C@@H]([C@@H](CC)C(=O)NCCc2ccc(F)cc2)CC[C@@H]1C)C1O[C@]2(C=CC(=O)[C@]3(CC[C@@](C)([C@H]4CC[C@](O)(CC)[C@H](C)O4)O3)O2)[C@H](C)C[C@@H]1C` (stereo partly specified): the growth was 29.1% in the assay with HCT-15 colon; 47.2% with HT29 colon; 20.8% in the assay with SNB-75 CNS; 26.2% with SNB-19 CNS; 28.4% with U251 CNS; 8.72% (active) in the assay with PC-3 prostate. The growth was 24.6% with SK-MEL-5 melanoma; 26.7% in the assay on UACC-62 melanoma; 52.8% in the assay on LOX IMVI melanoma; 53% in the assay with SK-MEL-2 melanoma; 29.6% with EKVX NSCLC; 37.7% with SN12C renal. The growth in the assay on UO-31 renal is 19.2%; with TK-10 renal it was 16.6%; with ACHN renal, 9.48% (active); in the assay with CAKI-1 renal, 14.2%; with A498 renal, 34.6%; in the assay on CCRF-CEM leukemia, 40.1%. Also, in the assay on MOLT-4 leukemia, the growth is 19.2%.
As to `COC1C[C@H](O[C@@H]2C[C@H](O[C@@H]3C[C@H](O[C@@H]4C(=O)c5c(cc6cc(O[C@H]7C[C@@H](O[C@H]8C[C@@H](O)[C@H](O)C(C)O8)[C@H](O)C(C)O7)c(C)c(O)c6c5O)C[C@H]4C(OC)C(=O)[C@@H](O)[C@@H](C)O)OC(C)[C@H]3O)OC(C)[C@@H]2O)OC(C)[C@@H]1O` (stereo partly specified), the growth is 44.3% in the assay with HCT-15 colon; -8.54% (active) in the assay on HT29 colon; -59% (active) in the assay on SNB-75 CNS; 0.994% (active) in the assay with SNB-19 CNS; 0.915% (active) in the assay on U251 CNS; 9.36% (active) in the assay with PC-3 prostate. In addition, the growth with SK-MEL-5 melanoma is -37.9% (active); in the assay on UACC-62 melanoma it was -64.7% (active); in the assay on LOX IMVI melanoma, -3.35% (active); in the assay on SK-MEL-28 melanoma it was -22.9% (active); in the assay on SK-MEL-2 melanoma, -61.7% (active); in the assay with EKVX NSCLC, 7.01% (active). The growth in the assay with SN12C renal was 2.57% (active); in the assay with UO-31 renal it was 5.02% (active); in the assay on TK-10 renal, 1.34% (active); in the assay on ACHN renal it was 6.35% (active); in the assay on CAKI-1 renal it was 28.6%; in the assay on A498 renal it was -44.5% (active). The figures for the growth with CCRF-CEM leukemia and in the assay with MOLT-4 leukemia were 6.53% (active) and 5.23% (active), respectively.
On to `Brc1c2c(c(Br)c3ccccc13)CCCC2`, for which the growth in the assay with HCT-15 colon is 112%; in the assay with HT29 colon, 85.2%; with SNB-75 CNS, 97.8%; in the assay with SNB-19 CNS, 96.4%; in the assay with U251 CNS, 91.2%; with PC-3 prostate, 93.6%. The growth with SK-MEL-5 melanoma was 98.3%; in the assay with UACC-62 melanoma it was 84.9%; with LOX IMVI melanoma, 100%; with SK-MEL-2 melanoma, 93.8%; in the assay with EKVX NSCLC, 97.2%; with SN12C renal, 94.2%. The growth is 95.2% with UO-31 renal; 99.2% in the assay with TK-10 renal; 104% in the assay with ACHN renal; 99.2% in the assay with CAKI-1 renal; 94.6% in the assay with A498 renal; 96.5% in the assay with CCRF-CEM leukemia. Further, in the assay on MOLT-4 leukemia, the growth is 95.8%.
Regarding `COC(=O)c1c2c(c[n+]([O-])c1C)C(=O)C(NCc1ccccc1)=CC2=O`, the growth in the assay with HCT-15 colon was -60.1% (active); in the assay with HT29 colon, -0.488% (active); in the assay with SNB-75 CNS it was -97.9% (active); in the assay with SNB-19 CNS, -23.8% (active); in the assay with U251 CNS, -57.4% (active); in the assay with PC-3 prostate it was -11.1% (active). In addition, the growth in the assay with SK-MEL-5 melanoma is -97% (active); in the assay with UACC-62 melanoma, -78.5% (active); with LOX IMVI melanoma, -30.1% (active); in the assay with SK-MEL-28 melanoma it was -29.3% (active); with SK-MEL-2 melanoma it was -44.4% (active); with EKVX NSCLC, -45.1% (active). For the same compound, the growth was -78.9% (active) in the assay with SN12C renal; -14.8% (active) with UO-31 renal; 39% in the assay on TK-10 renal; -18.4% (active) in the assay on ACHN renal; 3.84% (active) in the assay on CAKI-1 renal; -4.89% (active) with A498 renal. Further, the growth in the assay with CCRF-CEM leukemia was 2.92% (active); with MOLT-4 leukemia, -29.4% (active).
